Reference: PubChem BioAssay AID686978 (National Center for Advancing Translational Sciences (NCATS), 2013)
“And” between values parts separate entries of the source, which are not always exact repeats. Equal entries are not always repeated. Hit rate of the full screen: of about 420,000 compounds, about 64,000 (15%) were called active. Where a call stands in place of a potency, no number is given. Inconclusive results (about 27%) are left out. Many of the other results were omitted from the sample, so actives are more common in it than they were. Unmarked numbers belong to inactive results. Calls follow the shape of the dose curve; as a rule, active = well fitted inhibition curve with a large enough effect; inconclusive = small, poorly fitted or top-dose-only effect; inactive = flat fitted curve, though single readings scatter.

test: qHTS for Inhibitors of human tyrosyl-DNA phosphodiesterase 1 (TDP1): qHTS in cells in absence of CPT; conditions: DT40 Tdp1-/- hTDP1 cells, no CPT, ATP luminescence, 48 h; series mostly up to 46.2 µM; also: nearly all actives have a fitted effect of over 55% in size
In short: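 Chicken DT40 Tdp1-/- cells complemented with human TDP1, screened without camptothecin (DMSO vehicle only), 400 cells/well. Compounds pin-transferred, cells incubated at 37 °C for at least 48 hr. Growth read as ATP-dependent luminescence (CellTiter-Glo, 30 min at RT).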
Potency is read from the fitted curve at half-maximal effect.

Compound | Potency | activity change, negative = growth inhibition
Cc1ccc(C)c(NS(=O)(=O)c2ccc(OCC(=O)NCc3cccnc3)cc2)c1 | inactive | –
Cc1ccc(NC(=O)N(Cc2ccc3c(c2)OCO3)C2CCN(Cc3ccccc3)CC2)cc1F | 23.1 µM (active) | –
CN(C)c1cccc(C(=O)Nc2nc3ccc(S(=O)(=O)NC(C)(C)C)cc3s2)c1 | 11.6 µM (active) | –
COc1ccc(N=Cc2c(O)n(C)c(=O)[nH]c2=O)cc1 | inactive | –
O=c1[nH]c(=S)n(C2CC2)c(O)c1/C=N/N1CCOCC1 | inactive | –
COC(=O)C1=C(c2cccc(OCc3ccccc3)c2)C[C@@H]2CC[C@H]1N2C(=O)NNCc1ccccc1 | 10.3 µM (active) | –
CCN(N=Nc1nonc1OC)c1nonc1OC | inactive | –
COc1ccc2cc1Oc1ccc(cc1)C[C@H]1c3cc(c(OC)cc3CCN1C)Oc1c(O)c(OC)cc3c1[C@H](C2)N(C)CC3 | 8.2 µM (active) | –
COc1ccc(NC(=O)N2Cc3ccccc3-n3nncc3C2)cc1 | inactive | –
CCN1CCN(Cc2cc(OC)c3c(c2)OCO3)CC1 | inactive | –
Cc1cc(C)c2c(c1)NP(=S)(c1ccccc1)N2 (stereo not drawn) | inactive | –
Cc1cccc(OP(=O)(Oc2cccc(C)c2)OC(c2ccccc2)C(F)(F)F)c1 (stereo not drawn) | 16.4 µM (active) | –
CCOc1ccc(CN(CCCl)CCCl)cc1C(=O)OC | 4.11 µM (active) | –
CN(C(=O)CSc1nc2ccc(NC(=O)COc3ccccc3)cc2s1)c1ccccc1 | 11.6 µM (active) | –
COC1C(O)C(C)OC(OC2CCC3(C=O)C(CCC4C3CCC3(C)C(C5=CC(=O)OC5)CCC43O)C2)C1O (stereo not drawn) | 0.206 µM (active) | –
c1ccc(N2Cc3ccccc3-n3nncc3C2)nc1 | inactive | –
CNC(=O)N(C)c1nnc(C(C)(C)C)s1 | inactive | –
CNC(=O)Nc1ccc(C(O)(C(=O)OC)C(F)(F)F)cc1 (stereo not drawn) | inactive | –
COc1ccc(CCn2c(O)c(C=NC3CC3)c(=O)[nH]c2=O)cc1OC | inactive | –
COc1cc(OC)cc(C2(C#N)CCN(C)CC2)c1 | inactive | –
COC(=O)CN(CCCl)P1(=O)OCCCN1CCCl (stereo not drawn) | inactive | –
O=c1c2ccccc2nc(CBr)n1-c1ccc(Cl)cc1 | inactive | –
Cc1cccc(Cn2cccc(C(=O)Nc3ccc4c(c3)OCCO4)c2=O)c1 | 20.6 µM (active) | –
CN(C)C(=O)Oc1ccc(OCc2cccc[n+]2C)cc1 | inactive | –
O=C(O)CCn1cc(C=C2C(=O)NC(=S)NC2=O)c(-c2cccc(Br)c2)n1 | inactive | –
CCCCCn1c(=O)c(C(=O)Nc2c(C)n(C)n(-c3ccccc3)c2=O)c(O)c2ccccc21 | 4.61 µM (active) | –

Compound | Potency | activity change, negative = growth inhibition
O=C(/C=C/c1cccs1)c1cc(Cl)ccc1OC(=O)N1CCOCC1 | 16.4 µM (active) | –
CN1CCN(Cc2ccccc2C(F)(F)F)CC1 | inactive | –
CC(C)c1ccc(OCC(=O)N2CCN(C)CC2)c(Br)c1 | inactive | –
O=c1c2ccccc2nc(-c2ccccc2)n1-c1ccccn1 | inactive | –
CNCC[C@H](Oc1ccc(C(F)(F)F)cc1)c1ccccc1 | 8.41 µM (active) and 14.6 µM (active) | –
CN1CCC(OC(=O)c2cccc(F)c2)CC1 | inactive | –
COc1ccc(CNC(=O)c2cc3c(-c4ccccc4F)nn(C)c3s2)c(OC)c1 | 6.51 µM (active) | –
CC(=C1C(=O)c2ccccc2C1=O)N1CCN(CCN=Cc2c(O)n(C)c(=O)n(C)c2=O)CC1 | inactive | –
CC1C2Cn3c(nc4ccccc43)C1N(C)O2 (stereo not drawn) | inactive | –
CCN1CCN(c2nc3c(c(=O)[nH]2)CCC3)CC1 | inactive | –
O=C(COC(=O)Cc1ccccc1)Nc1ccc(F)cc1 | inactive | –
CC[N+](CC)(CC)CCCCCCCCCC[N+](CC)(CC)CC | inactive | –
CN(c1ccccc1)c1ccc([N+](=O)[O-])c2nonc12 | 16.4 µM (active) | –
Cc1c(Oc2cc(NN3CCCCC3)c([N+](=O)[O-])cc2[N+](=O)[O-])cccc1[N+](=O)[O-] | inactive | –
COc1cccc(-c2nc3ccc(N4CCN(C)CC4)cc3[nH]2)c1 | inactive | –
CC(=O)c1ccc(OC(NC(=O)Cc2ccccc2)C(Cl)(Cl)Cl)cc1 (stereo not drawn) | inactive | –
COc1cccc(N2C(=O)NC(=O)/C(=C\c3cn(C)c4ccccc34)C2=O)c1 | inactive | –
CC(=O)Nc1cc(-c2cccc(CO)c2)cn2c(-c3cccc(C(F)(F)F)c3)cnc12 | 18.4 µM (active) | –
NC(=O)Nc1cccc(C(F)(F)F)c1 | inactive | –
O=C1C2(Cl)C3(Cl)C4(Cl)C(Cl)(Cl)C5(Cl)C3(Cl)C1(Cl)C5(Cl)C24Cl (stereo not drawn) | 16.4 µM (active) | –
CC(C)=C[C@@H]1[C@@H](C(=O)OCc2coc(Cc3ccccc3)c2)C1(C)C | inactive | –
Fc1ccc(C(OCCN2CCN(C/C=C\c3ccccc3)CC2)c2ccc(F)cc2)cc1 | 6.68 µM (active) | –
COc1ccc(C(=O)C2CCCN(Cc3ccc(C)s3)C2)cc1OC (stereo not drawn) | 14.6 µM (active) | –
N#Cc1c(Cl)c(Cl)c(Cl)c(C#N)c1Cl | 25.1 nM (active) and 517 nM (active) | –
O=C1C[C@@H]2OCC=C3CN4CC[C@]56c7ccccc7N1[C@H]5[C@H]2[C@H]3C[C@H]46 (tested in a mixture with another compound) | inactive | –
C1CC[C@H]([C@@]23C[C@H](C[C@H]4CCCN[C@H]42)[C@@H]2CCCCN2C3)NC1 | – | -7.17% [at 9.04 µM]

Compound | Potency | activity change, negative = growth inhibition
C=CCN1C(=O)NC(=O)/C(=C/c2ccc(OCC(=O)Nc3ccc(C)cc3)cc2)C1=O | inactive | –
N#CC(C#N)=Cc1cc(O)c(O)c([N+](=O)[O-])c1 | inactive | –
CCC(=NCCCO)c1c(O)n(-c2ccc(OC)cc2)c(=O)[nH]c1=O | inactive | –
COc1cccc(OC)c1C(=O)NC(=S)N1C[C@H]2C[C@H](C1)c1cccc(=O)n1C2 | inactive | –
Nc1ccc([N+](=O)[O-])cc1 | inactive | –
CCCC(C)n1[nH]c(=O)c2c1NC(=O)CSC2c1ccc(OC)c(OC)c1 (stereo not drawn) | inactive | –
O=C(C1CCN(S(=O)(=O)c2ccc(Br)s2)CC1)N1CCN(c2ccccc2)CC1 | 20.6 µM (active) | –
COc1ccc(-n2c(-c3ccccc3)nc3ccccc3c2=O)cc1 | 13 µM (active) | –
CCn1cc2nc(SCc3ccccc3Cl)n(CCc3ccccc3)c(=O)c2n1 | 20.6 µM (active) | –
CCOC(=O)CNC(=O)N1Cc2cc(N3CCCCC3)ccc2-n2nncc2C1 | inactive | –
COP(=O)(NS(=O)(=O)c1ccccc1)OC | inactive | –
O=C(N/N=C/c1ccc([N+](=O)[O-])o1)c1cc([N+](=O)[O-])cc([N+](=O)[O-])c1O | inactive | –
Cc1ccc(-c2nc3ccccc3c(=O)n2-c2ccc(Br)cn2)cc1 | inactive | –
Nc1ccc(C(=O)N/N=C2/CN3CCC2CC3)cc1 | inactive | –
CC(C)c1c(CN(C)C(C)Cc2ccccc2)n(C)n(-c2ccccc2)c1=O (stereo not drawn) | inactive | –
CC(=CCOc1ccc2ccc(=O)oc2c1)C1=CC(=O)C(C)(C)O1 | 3.26 µM (active) | –
C#C[C@]1(OC(=O)CCCCCC)CC[C@H]2[C@@H]3CCC4=CC(=O)CC[C@@H]4[C@H]3CC[C@@]21C | inactive | –
CC[N+]1(C)CCCC(OC(=O)C(O)(c2ccccc2)c2ccccc2)C1 (stereo not drawn) | inactive | –
CCOC(=O)[C@]12Cc3ccccc3[C@H]1N(C1CCCCC1)C(=O)c1cc(OC)ccc12 | 3.66 µM (active) | –
CCCCCn1c(=O)c(C(=O)NCc2ccccn2)c(O)c2ccccc21 | 20.6 µM (active) | –
Cc1nc2ccc(N3CCN(C)CC3)cc2nc1C | inactive | –
CCCCC(=O)N/N=C/c1c(O)n(-c2ccccc2)c(=O)[nH]c1=O | inactive | –
COc1cccc(C(c2nnnn2-c2ccc3c(c2)OCCO3)N2CCC3(CC2)C(=O)NCN3c2ccccc2)c1OC (stereo not drawn) | 16.4 µM (active) | –
O=C1/C(=C\c2ccc3c(c2)OCO3)N2CCC1CC2 | inactive | –
CCCC[N+]1(C)C2CC(OC(=O)C(CO)c3ccccc3)CC1C1OC12 (stereo not drawn) | inactive | –
CC(=O)c1c(O)c(C)c(O)c(Cc2c(O)c3c(c(C(=O)/C=C/c4ccccc4)c2O)OC(C)(C)C=C3)c1O | 8.91 µM (active) and 19.8 µM (active) and 13.3 µM (active) | –

Compound | Potency | activity change, negative = growth inhibition
Cc1cccc2c(CCN)c[nH]c12 | inactive | –
Oc1ccc2c3c1OC1[C@H](O)CC[C@@]4(O)[C@@H](C2)N(CC2CC2)CC[C@]314 (stereo partly drawn) | inactive | –
Cc1cc(=O)oc2c(C)c(OCC(=O)N3CCN(Cc4ccc5c(c4)OCO5)CC3)ccc12 | inactive | –
Cc1cc(OCc2cc(C(=O)O)oc2C)c2c3c(c(=O)oc2c1)CCCC3 | inactive | –
CCOCCCNC(=O)c1c(NC(=O)c2nc(SC)ncc2Cl)sc2c1CCCC2 | 11.6 µM (active) | –
O=S(=O)(O)C(F)(F)C(F)(F)C(F)(F)C(F)(F)F | inactive | –
CC(C)c1ccc(-n2c(O)c(/C=N/N3CCOCC3)c(=O)[nH]c2=S)cc1 | inactive | –
CC(Cc1ccccc1)NC=O (stereo not drawn) | inactive | –
CCOC(=O)c1c(N)n(CCN2CCOCC2)c2nc3ccccc3nc12 | inactive | –
OC[C@@H]1CN(Cc2ccncc2)C[C@H](n2cnc3c(N4CCN(c5ccccc5)CC4)ncnc32)O1 | 2.91 µM (active) | –
Cc1ccc(NC(=O)COc2ccc(-n3ccnc3)cc2)cc1Cl | 20.6 µM (active) | –
Nc1ccc(Cc2ccc(N)c(Cl)c2)cc1Cl | inactive | –
C[N+]1(C)CCOC(O)(c2ccc(-c3ccc(C4(O)C[N+](C)(C)CCO4)cc3)cc2)C1 (stereo not drawn) | inactive | –
CC(=O)c1c(O)c(C)c(O)c(Cc2c(O)c3c(c(C(=O)/C=C\c4ccccc4)c2O)OC(C)(C)C=C3)c1O | 13.3 µM (active) | –
COc1cccc(C(=O)N2C[C@H]3C[C@@H](C2)c2cccc(=O)n2C3)c1 | inactive | –
O=C(CCC(=O)N1C[C@H]2C[C@@H](C1)c1cccc(=O)n1C2)NCc1ccccc1C(F)(F)F | inactive | –
COC(=O)C(O)(c1ccc(NC(=O)c2ccco2)c(OC)c1)C(F)(F)F (stereo not drawn) | inactive | –
CC(C)c1ccc(OCC(=O)N2CCCN(C)CC2)cc1 | inactive | –
COC(=O)COc1cc(C)cc2oc(=O)c3c(c12)CCCC3 | inactive | –
Cc1ccc(C2CN(C)CC2C(=O)c2ccc(F)cc2)cc1 (stereo not drawn) | inactive | –
c1cncc(CNC2=NCCC2)c1 | inactive | –
Cc1ccc(NC(=O)CN(C)CC(=O)Nc2cccc(F)c2)cc1[N+](=O)[O-] | 1.16 µM (active) | –
Clc1ccc([C@@H]2C[C@H]3CC[C@@H]2N3)cn1 | inactive | –
CN(C)/C=C(\C=[N+](C)C)c1[nH]ncc1[N+](=O)[O-] | inactive | –
Cc1cccc(-n2c(O)c(/C=N/N3CCOCC3)c(=O)[nH]c2=S)c1 | inactive | –
